Compound activity (PubChem)
PNC inhibitor = High Content Assay for Compounds that inhibit the Assembly of the Perinucleolar Compartment. PC3M PTB-GFP, PNC prevalence imaging, 16 h; active compounds read low. activity change (PNC), negative = inhibition, % at 10 µM. 140,000 compounds, 3.1% hits;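 active = readout at or below -70, meaning at least 70% loss of cells showing the perinucleolar compartment, a nuclear body marking cancer cells; inconclusive = readout between -30 and a set limit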;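 also: plate controls were DMSO wells for no effect and camptothecin positive control wells for full effect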
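PC3M cells stably expressing PTB-GFP, 750–1000 cells/well, treated 16 h at 37 °C with compound (23 nl of library stock), in duplicate. After paraformaldehyde fixation and Hoechst stain, imaged at 20x; PNC prevalence scored by image analysis.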
ALDH1A1 inh = qHTS Assay for Inhibitors of Aldehyde Dehydrogenase 1 (ALDH1A1); Purified ALDH1A1, NADH fluorescence, propionaldehyde substrate; 220,000 compounds, 7.3% hits; AID 1030, 2008; Potency, µM (highest dose often 75.3 µM), inactives show top-dose activity, negative = inhibition, hits mostly inhibitors; Aldehyde dehydrogenase 1A1 (Homo sapiens), P00352; active = well fitted inhibition curve with a large enough effect, not every such curve was filed as active; inconclusive = small, poorly fitted or top-dose-only effect, or another doubt; inactive = no such curve, though single readings can be large or run the other way;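 also: potency is read from the fitted curve at half-maximal effect; plate controls were no enzyme wells and a reference inhibitor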
Target sequence (P00352 whole entry, looked up): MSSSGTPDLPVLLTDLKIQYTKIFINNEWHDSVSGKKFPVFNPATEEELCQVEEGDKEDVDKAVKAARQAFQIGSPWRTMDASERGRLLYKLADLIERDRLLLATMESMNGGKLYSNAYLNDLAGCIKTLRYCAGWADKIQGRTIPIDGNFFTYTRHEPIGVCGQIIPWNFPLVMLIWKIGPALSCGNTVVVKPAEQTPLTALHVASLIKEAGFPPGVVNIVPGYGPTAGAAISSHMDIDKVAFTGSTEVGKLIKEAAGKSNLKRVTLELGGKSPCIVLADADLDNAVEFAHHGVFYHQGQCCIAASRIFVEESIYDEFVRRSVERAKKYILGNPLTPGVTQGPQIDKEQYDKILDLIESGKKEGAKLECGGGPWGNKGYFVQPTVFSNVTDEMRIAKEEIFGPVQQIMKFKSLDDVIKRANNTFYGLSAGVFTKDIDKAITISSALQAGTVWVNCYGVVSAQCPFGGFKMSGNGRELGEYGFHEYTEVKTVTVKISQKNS
IMPase inh = qHTS Assay for Identifying the Cell-Membrane Permeable IMPase Inhibitors; Inositol monophosphatase 1 (Rattus norvegicus), P97697; CHO-M1 cells, IP1 accumulation, HTRF TR-FRET ratio; inhibition (IP1 accumulation), % at 46.1 µM; 120,000 tested, under 10 active; AID 901, 2007; active = well fitted curve in the direction sought with a large enough effect in the signal ratio, not every such curve was filed as active; inconclusive = small, poorly fitted or top-dose-only effect, or a change in a side signal; inactive = no such curve, though single readings can be large or run the other way; the % refers to the signal ratio;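 also: cells stimulated with carbachol in lithium chloride buffer; plate controls were DMSO basal wells for no effect and reference inhibitor wells for full effect; higher means more IMPase inhibition seen as more IP1 and lower FRET ratio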
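Carbachol-driven Gq signalling in CHO-M1 cells (2000/well) generates IP1. Compounds that block IMPase raise IP1 and so reduce the FRET signal from Eu-anti-IP1 and d2-IP1 after a 10 min room-temperature lysis.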
IMPase Li cell = qHTS Assay for Identifying the Cell-Membrane Permeable IMPase Inhibitors: Potentiation with Lithium. Potency, µM (top dose mostly 59.4 µM), for inactives: at the top dose activity, negative = IMPase inhibition, usual class: inhibitors. 210,000 compounds, 0.35% hits. CHO-M1 cells, IP1 TR-FRET (IP-One), carbachol + lithium;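 also: IP1 builds up when IMPase is blocked and the TR-FRET signal falls; potency is read from the fitted curve at half-maximal effect; plate controls were basal vehicle for no effect and high inhibitor control for full effect; nearly all actives have a fitted effect of over 50% in size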
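IP1 accumulation measured by competitive TR-FRET in lysed CHO-M1 cells after 30 min compound exposure at 37C, with a small lithium addition to potentiate weak responses. Hill-equation AC50 from ratio and donor-channel data.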
12-hLO inh = qHTS Assay for Inhibitors of 12-hLO (12-human lipoxygenase). Polyunsaturated fatty acid lipoxygenase ALOX12 (Homo sapiens), P18054. purified 12-hLO, xylenol orange hydroperoxide absorbance. 150,000 compounds, 0.12% hits. Potency, µM (top dose mostly 57.1 µM), for the others: top-dose activity change, negative = inhibition, most hits filed as inhibitors; also: potency is read from the fitted curve at half-maximal effect; nearly all actives have a fitted effect of over 55% in size
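Hydroperoxide output read as Fe(III)-xylenol orange absorbance, 573-to-405 nm ratio, after 30 min reaction with 40 uM arachidonic acid. Enzyme: 150 nM purified human 12hLO, 15 min compound preincubation; 25 mM Hepes pH 7.0, room temperature.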
HPGD block = qHTS Assay for Inhibitors of HPGD (15-Hydroxyprostaglandin Dehydrogenase); 150,000 compounds, 4.3% hits; Potency, µM, without a hit: top-dose activity change, negative = inhibition, hits mostly inhibitors; 15-hydroxyprostaglandin dehydrogenase [NAD(+)] (Homo sapiens), P15428; purified HPGD, NADH fluorescence kinetic, PGE2 substrate; active = well fitted inhibition curve with a large enough effect, not every such curve was filed as active; inconclusive = small, poorly fitted or top-dose-only effect, or another doubt; inactive = no such curve, though single readings can be large or run the other way; also: potency is read from the fitted curve at half-maximal effect
Target sequence (P15428 whole entry, looked up): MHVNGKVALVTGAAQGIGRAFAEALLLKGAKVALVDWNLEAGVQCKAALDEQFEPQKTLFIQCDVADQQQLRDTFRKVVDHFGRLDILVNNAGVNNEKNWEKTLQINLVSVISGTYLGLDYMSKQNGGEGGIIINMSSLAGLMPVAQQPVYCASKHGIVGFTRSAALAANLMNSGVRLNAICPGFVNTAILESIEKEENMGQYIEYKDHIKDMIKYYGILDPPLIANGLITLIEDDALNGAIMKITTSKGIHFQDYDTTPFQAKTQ
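20 nM HPGD preincubated 15 min at room temperature with compound in 50 mM Tris-HCl pH 8, 0.01% Tween 20. Started with 1 mM NAD+ and 30 uM prostaglandin E2; NADH fluorescence (360/450 nm) read 5 times over 30-s intervals, last minus first.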
Active calls of the source: *; ? = inconclusive; . = no result shown; [ ] = another dose, or the depositor's remark. Shown are actives, neighbours in structure and some others; about 11% of the full set was active somewhere. Unless noted, calls follow the shape of the dose curve; as a rule, active = well fitted curve in the direction sought with a large enough effect; inconclusive = small, poorly fitted or top-dose-only effect, or another doubt; inactive = no such curve, though single readings can be large; an effect the other way counts as inactive or inconclusive. Unless noted, % is scaled to controls: 0 for no effect and ±100 for the full control effect.

SMILES	PNC inhibitor	ALDH1A1 inh	IMPase inh	IMPase Li cell	12-hLO inh	HPGD block
CCOC(=O)c1c(NC(=O)CCC(=O)O)sc2c1CCCCC2	?	8.91µM*	.	-7.8%	-3.6%	8.91µM*
COc1ccc(CCNC(=O)COc2ccc(S(=O)(=O)N3CCCC3)cc2)cc1	.	10µM*	.	4.4%	.	.
CCN(c1cccc(C)c1)S(=O)(=O)c1cnc[nH]1	-20.4	8.4%	-1.4	19.6%[38.3 µM]	1.4%	4.0%
CC(C)C(C(=O)O)N1C(=O)/C(=C/C=C/c2ccco2)SC1=S (stereo not drawn)	-13.7	?	5.2	9.0%[38.3 µM]	?	3.55µM*
CN(CCC(=O)O)S(=O)(=O)c1ccccc1	.	15.4%[13.5 µM]	.	4.1%	1.1%[11.4 µM]	-14.6%
Cc1nnc(SCC(=O)NC23CC4CC(CC(C4)C2)C3)n(N)c1=O	.	?	.	-4.8%	.	.
CCOC(=O)c1cc(NC(=O)c2ccoc2C)cc(C(=O)OCC)c1	28.1	6.31µM*	11.1	26.0%[38.3 µM]	-10.9%	-22.5%
COC(=O)c1ccccc1NC(=O)CSc1nccn1C	22.7	-10.2%	3.2	-4.6%[38.3 µM]	0.4%	-10.9%
COC(=O)NC/C=C\c1nc(CCCO)co1	.	-9.1%[13.5 µM]	.	.	.	.
Nc1nnc(N2CCCCC2)s1	-29.9	25.1µM*	5.1	0.8%[38.3 µM]	-2.3%	-0.8%
COc1ccc(Nc2ccc3c(c2)=NC2(CCCCC2)[N+]=3[O-])cc1	13.4	3.55µM*	?	96.7%[38.3 µM]	-21.7%	-16.4%
Cc1cc(C)cc(-c2cc3c(c(-c4c(O)c(-c5cc(C)cc(C)c5)cc5c4CCCC5)c2O)CCCC3)c1	.	13.4%	.	4.1%	.	-3.9%
CC(=O)N1CCC2(CCCN(c3ccccc3)C2)CC1	.	-4.7%	.	13.1%	1.0%	-10.0%
N#C[C@H](C(=O)O)C(c1c(Cl)cccc1Cl)[C@H](C#N)C(=O)O	.	-6.3%[13.5 µM]	.	-10.3%	1.3%[11.4 µM]	3.6%
Fc1ccc(Nc2nc(-c3cccnc3)nc3ccccc23)cc1	.	2.5%	.	23.7%	0.2%	?
S=C(NCc1cccs1)Nc1cccc(Cl)c1	2.3	5.3%	-0.6	2.7%	-13.7%	12.6µM*
C=CCn1c2ccccc2c2nnc(SCC(=O)NC(C(=O)OC)C(C)C)nc21 (stereo not drawn)	-9.0	20µM*	3.8	21.7%[38.3 µM]	-2.4%	20µM*
COc1cc(OC)c(N2CC34C=CC(O3)C(C(=O)O)C4C2=O)cc1Cl (stereo not drawn)	-91.7*	-3.1%	-1.7	-1.9%[38.3 µM]	4.0%	-5.0%
CC(C)CN1CCCC2(CCN(C(=O)c3cc(C(F)(F)F)cc(C(F)(F)F)c3)CC2)C1	.	4.1%	.	24.2%	-2.9%	-4.4%
COc1ccc(Nc2nc(C)c(-c3ccccc3)s2)cc1	-24.5	25.1µM*	4.5	17.2%	-4.1%	20µM*
O=c1c(/C=N/Nc2ccccc2)c(Sc2nnnn2-c2ccccc2)nc2ccccn12	13.2	2.1%	0.5	-3.2%[38.3 µM]	0.8%	-3.5%
Cn1c2ccccc2c2c(C(=O)N3CCN(c4cccc(Cl)c4)CC3)cn(C3CCCCC3)c(=O)c21	.	.	7.0	.	.	.
CCc1nnc(NC(=O)CSc2nnc3c(C)cc4c(C)ccc(C)c4n23)s1	-112.6*	4.5%	0.0	8.9%	0.1%	-9.3%
CN(C)C(=O)C1CCN(Cc2c[nH]c3ccccc23)CC1	.	14.3%[13.5 µM]	.	7.1%	0.8%[11.4 µM]	-0.4%
O=c1c2cccnc2[nH]c(=S)n1Cc1ccccc1	29.4	6.1%	5.1	10µM*	1.7%	-12.2%
SMILES	PNC inhibitor	ALDH1A1 inh	IMPase inh	IMPase Li cell	12-hLO inh	HPGD block
COC(=O)c1sc(N2C(=O)c3oc4ccc(C)cc4c(=O)c3C2c2ccc(OC)cc2)nc1C (stereo not drawn)	.	.	-2.6	.	.	.
COc1cccc(N2C(=O)C3CCCN3C2c2ccc(N(C)C)cc2)c1 (stereo not drawn)	-28.0	1µM*	5.1	4.0%[38.3 µM]	5.2%	-12.4%
C=C(C)[C@@H]1CC[C@]2(C(=O)O)CC[C@]3(C)[C@H](CCC4[C@@]5(C)CC[C@H](O)C(C)(C)[C@@H]5CC[C@]43C)[C@@H]12 (stereo partly drawn)	.	-11.5%	.	2.6%	.	.
COc1cc(OC)cc(-c2nnc(SCC(=O)N3CCC(C)CC3)o2)c1	.	.	7.5	.	.	.
COc1ccc(/C=C/C(=O)OCC(=O)Nc2ccc(S(N)(=O)=O)cc2)cc1OC	.	?	.	8.1%	.	.
COc1cccc(Nc2ncc3nc(CCc4ccccc4)c(=O)n(CCC#N)c3n2)c1	.	-9.8%	.	?	1.5%	?
CC(C)(C)c1cc(C(c2cccnc2)N2CCN(CCO)CC2)cc(C(C)(C)C)c1O (stereo not drawn)	3.4	?	15.1	8.2%[38.3 µM]	-2.1%	14.1µM*
NS(=O)(=O)c1ccc(NC(=S)NC2CCCC2)cc1	5.9	?	.	-1.9%	-1.8%	14.1µM*
Cc1ccc(S(=O)(=O)n2c3ccccc3c3nnc(C(=O)c4ccccc4)nc32)cc1	.	-7.3%[13.5 µM]	.	.	.	.
COCCn1c(SCc2nc3ccccc3c(=O)[nH]2)nnc1-c1ccncc1	?	1.9%	-12.7	-2.3%	0.7%	-13.9%
Cc1nc(N2CCN(Cc3ccc4c(c3)OCO4)CC2)nc2c1C(=O)CC(c1ccco1)C2 (stereo not drawn)	26.8	?	3.7	6.7%[38.3 µM]	-13.6%	-15.9%
COc1ccc(CNc2ncnc3ccc(-c4cccc(NS(C)(=O)=O)c4)cc23)c(OC)c1	.	3.0%	.	22.6%	.	.
C/C(Cl)=C\CNC(C)c1ccccc1 (stereo not drawn)	-8.4	4.1%	4.4	-0.7%[38.3 µM]	-0.5%	-3.2%
O=C(Nc1ccc(Br)cc1)Nc1ccccc1Cl	.	4.8%	.	.	.	.
O=C(Nc1ccccc1)N1CC[C@@]2(CCCN(C(=O)c3ccco3)C2)C1	.	?	.	-5.5%	-1.2%	-6.4%
COc1ccc(NC(=O)CC(c2ccc(F)cc2)c2ccc(OC(C)C)cc2)cc1 (stereo not drawn)	-18.5	0.199µM*	.	6.8%	0.9%	-3.5%
C[C@]1(C(=O)NCc2cc(F)cc(C(F)(F)F)c2)C=C[C@@H](Cc2ccccc2)N1C(=O)c1ccccc1	39.6	5.2%	.	6.7%	-6.1%	-18.9%
O=C(/C=C/c1ccccc1)/C=C/c1ccccc1	?	31.6µM*	.	14.6%	2.3%	-21.7%
